# TGFb SMAD3 inh: TGF-b pathway inhibition | Potency, µM (titrated, usually from 46.1 µM), for the others: at the top dose activity, negative = inhibition, usual class: inhibitors | HepG2 CAGA-GFP TGF-b/SMAD3 reporter, GFP fluorescence, 18 h; TGF-beta stimulated, 500 pg/mL final | 1.2% of 410,000 active; note: % is set by controls: 0 for no effect and ±100 for the full control effect; nearly all actives have a fitted effect of over 65% in size
#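 HEPG2 CAGA-GFP reporter cells (1000/well, DMEM with 1% FBS) received compounds, then recombinant TGF-beta at 500 pg/mL final for 18 hours at 37 degrees C. Per-cell GFP summed per well was normalised to unstimulated and stimulated DMSO controls before curve fitting.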
# ATXN2 expr inh: reduces ATXN2 reporter expression in HEK-293 cells; HEK-293 ATXN2-luciferase reporter, luminescence, 24 h; Potency, µM (doses to about 57 µM), without a hit: at the top dose activity change, negative = inhibition, actives largely listed as inhibitors; 0.72% of 360,000 active; note: % is set by controls: 0 for no effect and ±100 for the full control effect; nearly all actives have a fitted effect of over 55% in size
#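 qHTS (up to 57 uM final) was run with 24 h compound exposure of reporter cells at 37 °C. Each well was multiplexed: SteadyGlo luminescence measured ATXN2-luciferase expression after a fluorogenic Gly-Phe-AFC viability readout (25 uM final).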
# DT40 TDP1 no CPT: qHTS for Inhibitors of human tyrosyl-DNA phosphodiesterase 1 (TDP1): qHTS in cells in absence of CPT | Potency, µM (series often up to 46.2 µM), for the others: at the highest dose activity change, negative = growth inhibition, usual class: inhibitors | DT40 Tdp1-/- hTDP1 cells, no CPT, ATP luminescence, 48 h | 15% of 420,000 active; note: % is set by controls: 0 for no effect and ±100 for the full control effect; nearly all actives have a fitted effect of over 55% in size
#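 Chicken DT40 Tdp1-/- cells complemented with human TDP1, screened without camptothecin (DMSO vehicle only), 400 cells/well. Compounds pin-transferred, cells incubated at 37 °C for at least 48 hr. Growth read as ATP-dependent luminescence (CellTiter-Glo, 30 min at RT).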
# HepG2 viability: counter-screen for TGF-b inhibitors: cytotoxicity in HepG2 cells. HepG2 CAGA-GFP viability, ATP luminescence, 18 h. Potency, µM (highest dose often 46.1 µM), for the others: at the top dose activity change, negative = cytotoxicity, actives largely listed as cytotoxic. 0.76% of 410,000 active. AID 588856
#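 CellTiter-Glo luminescence gave cytotoxicity after 18 hours at 37 degrees C. The cells were HepG2 CAGA-GFP in 1% FBS DMEM, stimulated with 500 pg/mL TGF-beta after compound addition. %Activity was normalised to no-cell wells (complete cell-killing) and DMSO (no toxicity), and curves were fitted and classified.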
# ATXN viability: viability counter-screen for ATXN expression inhibitors. Potency, µM (highest dose often 56.7 µM), actives largely listed as cytotoxic. AID 651635. S2 cells (HEK-293 line with an ATXN2-luciferase reporter) viability, CellTiter-Fluor protease fluorescence, 24 h. 0.49% of 400,000 active; note: nearly all actives have a fitted effect of over 40% in size
# TDP1 cell CPT: DT40-hTDP1 cell growth loss with CPT. chicken DT40 Tdp1-/-;hTDP1 cells + 20 nM CPT, ATP luminescence, 48 h. Potency, µM (series often up to 46.2 µM), for the others: at the highest dose activity change, negative = growth inhibition, hits mostly inhibitors. 12% of 420,000 active; note: % is set by controls: 0 for no effect and ±100 for the full control effect; nearly all actives have a fitted effect of over 55% in size
#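 Chicken DT40 Tdp1-/- cells stably complemented with human TDP1 were seeded at 400 cells/well in medium containing 20 nM camptothecin, exposed to pin-transferred compounds, and grown at 37 °C for at least 48 hr. Viability was read as ATP luminescence.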
# * = called active by the depositor; i = inactive; u = inconclusive; x = no result given; [ ] = another dose, or the depositor's remark. In the library only some 17% were active in any assay of this set; here they are far more common. Calls come from the whole dose curve; as a rule, active = well fitted curve in the direction sought with a large enough effect; inconclusive = small, poorly fitted or top-dose-only effect, or another doubt; inactive = no such curve, though single readings can be large; an effect the other way counts as inactive or inconclusive. Potency is the fitted concentration of half-maximal effect.
SMILES,TGFb SMAD3 inh,ATXN2 expr inh,DT40 TDP1 no CPT,HepG2 viability,ATXN viability,TDP1 cell CPT
CC(C)(C)OC(=O)N1CCC(c2c(C(=O)NCc3cccs3)cnn2-c2cccc(F)c2)CC1,-12%,x,16µM*,-14%,x,u
COC(=O)C1=C(C)NC(=O)/C1=C\c1cc(C)n(-c2cccc(C)c2)c1C,6%,18%,16µM*,-2%,i,u
Cc1ccc2c(c1)N(C(=O)N1CCC(C(=O)NCc3cccc(Br)c3)CC1)CCO2,u,x,21µM*,-30%,x,u
COc1ccc(N(C)C(=O)CCn2cnc3onc(-c4ccc(F)cc4)c3c2=O)c(OC)c1,-13%,u,13µM*,-23%,u,21µM*
Cn1nc(C(=O)NCCN2Cc3ccccc3OC(c3ccsc3)C2)c2ccccc2c1=O (configuration not stated),x,x,-9%,x,i,-13%[9.04 µM]
O=C1c2ccccc2C(=O)N1CSc1nnc2c3ccccc3n(CCc3ccccc3)c2n1,10%,-3%,21µM*,0%,i,u
O=C(Oc1c(CN2CCOCC2)cc(Cl)c2cccnc12)c1ccccc1Cl,u,u,2.9µM*,3.5µM*,u,2.3µM*
CCS(=O)(=O)Nc1ccc(C2=NN(C(=O)c3ccco3)C(c3ccco3)C2)cc1 (configuration not stated),u,-14%,4.1µM*,-14%,u,4.6µM*
CC(=O)c1cccc(NC(=O)C2CCN(C(=O)c3cnn(-c4ccccc4)c3-n3cccc3)CC2)c1,u,1%,u,4%,i,u
Cc1ccc(C2=CC(=O)C[C@H](c3ccc(F)cc3)C2)cc1,-1%,13%,u,-12%,i,u
COCCn1c(=O)c(-c2ccc(OC)cc2)nc2cnc(Oc3ccc(OC)cc3)nc21,x,x,12%,x,x,11%
COc1ccc(Cl)c(Cn2c(NCc3ccco3)nc3c2c(=O)n(C)c(=O)n3C)c1,-32%,-15%,3.7µM*,5%,i,4.6µM*
CC(C)(O)CCc1ccc(OCc2cc(-c3cccc(OC(F)F)c3)c3ncccc3c2)cc1,x,4%,x,x,x,x
CC(C)Cc1nc(N2CCOCC2)c(C#N)c2c1COC(C)(C)C2,6%,1%,u,-13%,i,-14%
COc1ccc(C2N(C(=O)c3ccccc3)CCN2C(=O)c2ccc(C)cc2)cc1 (configuration not stated),-14%,-4%,u,-16%,i,29µM*
Cc1cccc(OCCCn2c(CCNC(=O)C(C)(C)C)nc3ccccc32)c1,-14%,-25%,u,-16%,u,u
CC(=O)N1CCCc2cc(S(=O)(=O)N3CCN(c4cccc(C(F)(F)F)c4)CC3)ccc21,u,0%,u,-19%,i,u
Cc1cc(C(=O)CN2C(=O)NC3(CCCCC3)C2=O)c(C)n1Cc1ccc2c(c1)OCO2,u,42%,23µM*,-5%,i,8.2µM*
O=C(NC(NNc1ccc([N+](=O)[O-])cc1)(C(F)(F)F)C(F)(F)F)c1ccc(F)cc1,u,-20%,18µM*,-24%,i,23µM*
Cn1c2ccccc2c(=O)c2ccc(C#CC3(O)CCCCC3)cc21,u,-81%,10µM*,-93%,i,13µM*
CSc1nc(SCCN(C)C)c2c3c(sc2n1)COC(C)(C)C3,-12%,-15%,18µM*,-22%,i,u
Cc1cnc(-n2ncc(C(=O)NCCc3cccnc3)c2C)nc1-c1ccc(F)cc1,x,x,u,x,i,-7%[9.04 µM]
CC(C)(C)c1ccc(C(=O)Nc2ccc(C(=O)NCc3cccnc3)cc2)cc1,6%,-22%,1.8µM*,-1%,i,2.6µM*
C=CCn1c(N)cc(=O)nc1SCC(=O)N1CCN(c2ccc(F)cc2)CC1,-6%,3%,-4%,3%,i,-14%
COc1ccc(NC(=O)CCSc2nc(-c3ccco3)cc(C(F)(F)F)n2)cc1OC,-4%,9%,u,-11%,i,u
SMILES,TGFb SMAD3 inh,ATXN2 expr inh,DT40 TDP1 no CPT,HepG2 viability,ATXN viability,TDP1 cell CPT
COc1cccc(CNC(=O)c2ccc(NC(=O)N3CCCCc4ccccc43)cc2)c1OC,-9%,13%,16µM*,2%,i,u
Cc1cc(NC(=O)Cc2ccsc2)ccc1Br,-4%,6%,-11%,2%,i,-13%
O=C(NC(=S)Nc1ccc(S(=O)(=O)N2CCCCC2)cc1)c1ccc(Cl)cc1,-10%,-9%,10µM*,7%,i,16µM*
COCCNC(=O)CCCn1c(SCC(=O)Nc2ccc(F)cc2)nc2c(sc3ccccc32)c1=O,6%,-10%,u,-8%,i,u
COCCn1c(SCc2ccc(C(=O)OC)o2)nc2ccccc2c1=O,-18%,-2%,21µM*,-52%,i,u
Cc1ccc(F)cc1NC(=O)c1sc2ncn(CC(=O)N3CCN(c4ccccn4)CC3)c(=O)c2c1C,u,x,u,-3%,i,9%
Cc1ccnc2ccc(Br)cc12,-1%,x,-21%,4%,x,-25%
COc1cc([N+](=O)[O-])cc(/C=N/NC(=O)c2ccc(NC(=O)c3ccc(C)cc3)cc2)c1O,u,u,4.1µM*,-72%,u,2.9µM*
Cc1ccc(C)c2[nH]c(=O)c(CCNC(=O)c3cc4ccccc4o3)cc12,0%,0%,21µM*,-15%,i,18µM*
CC(=O)c1sc(NC(=O)CCS(=O)(=O)c2ccc(F)cc2)nc1C,u,x,2.9µM*,-97%,u,2.6µM*
COc1c(NC(C)=O)c2ccccc2c2ccccc12,11%,-11%,-6%,1%,i,-21%
COc1ccc(-c2cn3c(C)c(C(=O)Nc4ccncc4)sc3n2)cc1,-11%,-10%,5.8µM*,-12%,i,3.7µM*
CCc1noc(C)c1C(=O)N1CCSC1=Nc1cccc(Cl)c1C,u,u,23µM*,4%,i,u
Cc1cccc(OCC(=O)N(Cc2ccco2)C2CCS(=O)(=O)C2)c1C (configuration not stated),5%,-4%,u,-3%,u,-17%
Cc1ccc(C(NC(=O)N2CCCCC2)=C(Cl)Cl)cc1F,3%,u,-34%,-8%,i,13µM*
COC(=O)c1ccc(S(=O)(=O)N2CCCCCC2)cc1,3%,0%,-17%,-24%,i,-14%
COc1ccc(NC(=O)C2CSC(C)(C)N2C=O)cc1 (configuration not stated),17%,x,0%,15%,i,1%
CCn1cc(C(=O)NCc2ccc(C)cc2)c(=O)c2cc(S(=O)(=O)N3CCCCCC3)ccc21,-4%,9%,21µM*,-43%,i,15µM*
O=C(CSc1nnc(-c2c[nH]c3ccccc23)o1)N(Cc1ccccc1)c1ccc(F)cc1,u,u,u,-43%,u,u
CCOC(=O)C1(CCOc2ccccc2)CCN(Cc2ccc(O)cc2)CC1,5%,-12%,u,-49%,i,u

# Screening data deposited in PubChem by National Center for Advancing Translational Sciences (NCATS).
